Measured values from PubChem BioAssay AID504832 (National Center for Advancing Translational Sciences (NCATS), 2011).
The campaign covered roughly 310,000 compounds. About 18,000 (5.8%) were called active. Not shown: some 22% with an inconclusive outcome. Shown is part of a subset that was picked to be rich in actives. Values without a mark were called inactive. Calls follow the shape of the dose curve; as a rule, active = well fitted inhibition curve with a large enough effect; inconclusive = small, poorly fitted or top-dose-only effect, or another doubt; inactive = no such curve, though single readings can be large or run the other way.

Assay: Primary qHTS for delayed death inhibitors of the malarial parasite plastid, 48 hour incubation
Details: P. falciparum luciferase growth in erythrocytes; series mostly up to 28.7 µM; activity change, negative = inhibition: at the top concentration
Procedure, shortened: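 First compound was added to culture medium, then infected red cells at 0.1% parasitemia and 2% hematocrit (final). After incubation at 37 C under 5% CO2, luciferase detection reagent was dispensed and light output recorded.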
% is scaled to controls: 0 for no effect and ±100 for the full control effect; potency is read from the fitted curve at half-maximal effect.

First: C=CCc1cccc(/C=N/NC(=O)COc2ccc(-n3cnnn3)cc2)c1O
Second: O=S(=O)(Nc1ccc(-n2cnnn2)cc1)c1ccc(Cl)cc1
The “activity change, negative = inhibition” value of the first is lower: -22% for the first, -3.82% for the second.

First: CCOc1ccc(-n2c(SCC(N)=O)nnc2-c2ccco2)cc1
Second: CC(Sc1nnc(COc2ccccc2)n1-c1ccccc1)C(=O)O (stereo not given)
The “activity change, negative = inhibition” value of the first is higher: 12.9% for the first, -26.1% for the second.

Compared with `O=C(COc1cccc(Cl)c1)NCc1ccccc1`, `CCOc1ccc(C(CC(=O)O)NC(=O)Cc2ccccc2)cc1OC` (stereo not given) is higher in “activity change, negative = inhibition” value: 10.5% for the first, 15.7% for the second.

First: COc1cccc(CNC(=O)C2CC(=O)N(C3CCCCCCC3)C2)c1 (stereo not given)
Second: COc1cccc(CNS(=O)(=O)c2ccc3c(c2)CC(C)N3C(=O)C2CCC2)c1 (stereo not given)
The “activity change, negative = inhibition” value of the first is lower: -13.4% for the first, -10.2% for the second.

Compared with `COC(=O)C1=C(c2c(C)noc2C)C[C@@H]2CC[C@H]1N2C(=O)NCc1ccc2c(c1)OCO2`, `COC(=O)C1=C(c2ccc(C(C)=O)cc2)C[C@@H]2CC[C@H]1N2C(=O)NCCNC(C)=O` is higher in “activity change, negative = inhibition” value: -0.217% for the first, 37.2% for the second.

Going from `O=C(NCc1ccncc1)C(=O)NCC1OCCN1S(=O)(=O)c1ccc(Br)cc1` (stereo not given) to `Cc1ccc(S(=O)(=O)N2CCN(C(=O)c3ccc(-n4cncn4)c([N+](=O)[O-])c3)CC2)cc1`, the “activity change, negative = inhibition” value falls from 9.05% to -25.4%.

Compared with `COCCCNc1nc2c(-c3cccc(C)c3)nnn2c2ccc(Cl)cc12`, `CCN(CC(=O)Nc1cc(Cl)ccc1C)C(=O)CSCc1ccc(C)cc1` is higher in “activity change, negative = inhibition” value: -9.36% for the first, 0.0039% for the second.

First: CCOc1ccc(CC(=O)NCCS(=O)(=O)N2CCN(c3ccccc3)CC2)cc1
Second: CC(=O)NC(CC(=O)Nc1cccc(S(=O)(=O)N2CCCC2)c1)c1ccccc1 (stereo not given)
The “activity change, negative = inhibition” value of the first is lower: -14.8% for the first, -5.84% for the second.

First: Cc1csc2nc(O)c(C(=O)NCCN3CCOCC3)c(=O)n12
Second: COc1cc(/C=C2\C(=N)N3N=C(CC(=O)N4CCOCC4)SC3=NC2=O)cc(OC)c1OC
The “activity change, negative = inhibition” value of the first is lower: -13.4% for the first, 29.4% for the second.

Going from `O=C(CN1CCN(S(=O)(=O)c2ccc(Cl)s2)CC1)N1CCCCC1` to `CC(C)c1ccc(S(=O)(=O)N2CCN(C(=O)c3ccc(N4CCCC4)c([N+](=O)[O-])c3)CC2)cc1`, the “activity change, negative = inhibition” value falls from -8.33% to -11.7%.

Compared with `CS(=O)(=O)N1CCN(C(=O)c2cc3ccccc3oc2=O)CC1`, `CCOC(=O)N1CCN(C(=O)c2ccc(S(=O)(=O)c3ccc(C)cc3)c(NC(C)=O)c2)CC1` is lower in “activity change, negative = inhibition” value: -0.673% for the first, -6.92% for the second.

First: O=C(NCCc1ccccc1)c1ccc2c(c1)N(Cc1ccccc1)CCS2
Second: O=C(NCCc1ccc(Cl)cc1)c1cccc(N2CCCC2=O)c1
The “activity change, negative = inhibition” value of the first is lower: -14.5% for the first, 58.9% for the second.

First: COc1ccc(C(C(=O)NC(C)(C)C)N(C(=O)Cn2nnc3ccccc32)c2ccc(C(C)=O)cc2)cc1O (stereo not given)
Second: CCC(C)(C)NC(=O)C(c1ccccn1)N(C(=O)c1csnn1)c1ccccc1 (stereo not given)
The “activity change, negative = inhibition” value of the first is lower: -29.7% for the first, 1.07% for the second.

Compared with `C=CCNC(=S)N/N=C/c1ccc(OCc2ccccc2)cc1`, `Cc1ccc(OCc2nc3ccccc3n2C)cc1` is higher in “activity change, negative = inhibition” value: -2.98% for the first, 130% for the second.

Compared with `Cc1ccc(/C=N/NC(=O)CN2CCN(Cc3ccccc3)CC2)s1`, `Cc1ccc(Nc2nc(N)nc(CN3CCN(Cc4ccccc4)CC3)n2)cc1Cl` is lower in “activity change, negative = inhibition” value: 51% for the first, 6.24% for the second.

First: CC(C)(C)C(=O)NC1CC2CCCC(C1)N2C(=O)Nc1ccccc1F (stereo not given)
Second: COc1ccccc1NC(=O)N1CCCC1C(=O)NCc1cccs1 (stereo not given)
The “activity change, negative = inhibition” value of the first is higher: 11.9% for the first, -11% for the second.

Compared with `Cc1ccc(C)c(-n2c(SCC(=O)O)nc3sc4c(c3c2=O)CCCC4)c1`, `COc1ccccc1-n1c(SCC(=O)O)nc2sc3c(c2c1=O)CCC3` is higher in “activity change, negative = inhibition” value: -7.11% for the first, -4.58% for the second.

Going from `CCc1nc(SCC(=O)Nc2ccccc2OC)n[nH]1` to `CCOc1ccc2cc(C#N)c(SCC(=O)OC)nc2c1`, the “activity change, negative = inhibition” value rises from 29.7% to 202%.

Compared with `CCc1cc2c(=O)n(-c3ccccc3)c(SCC(=O)O)nc2s1`, `Cc1sc2nc(SCCO)n(-c3ccccc3)c(=O)c2c1C` is lower in “activity change, negative = inhibition” value: 7.53% for the first, 5.65% for the second.

Compared with `CCOC(=O)Cn1c(SC)nc2sc3c(c2c1=O)CC(C)(C)OC3`, `CCOc1ccc(N/C(N)=N/c2nc(C)c(C)c(=O)[nH]2)cc1` is lower in “activity change, negative = inhibition” value: 0.338% for the first, -10.7% for the second.

Going from `COc1ccc(-n2c(=S)[nH]c3sc4c(c3c2=O)CCc2ccccc2-4)cc1` to `COc1ccc(COC(=O)NC(C(=O)O)c2ccccc2)cc1` (stereo not given), the “activity change, negative = inhibition” value falls from -0.883% to -25.7%.

First: C[C@H](OC(=O)n1ccnc1)[C@@H]1O[C@@]2(C)CCC[C@@H]1O2
Second: Cc1ccc(-n2ncc3c2CCCC3NC(=O)c2cnccn2)cc1C (stereo not given)
The “activity change, negative = inhibition” value of the first is higher: 2.35% for the first, -16.1% for the second.

Compared with `Cc1cccc(CN2CCC(n3nccc3NC(=O)c3ccccc3C)CC2)n1`, `CC(=O)NCC(=O)N1CCC(n2nccc2NC(=O)CCCc2ccccc2)CC1` is higher in “activity change, negative = inhibition” value: 9.28% for the first, 9.78% for the second.

Going from `COc1ccccc1C(=O)NCCC(=O)NC(C)CCc1ccccc1` (stereo not given) to `O=C(CCNC(=O)c1ccccc1Cl)NCc1ccco1`, the “activity change, negative = inhibition” value falls from 5.59% to -17.4%.

Compared with `O=c1oc2ccccc2c(NC2CCCCC2)c1NS(=O)(=O)c1ccc(Cl)cc1`, `COC(=O)COc1ccc2c(=O)c(Oc3ccccc3Br)coc2c1` is lower in “activity change, negative = inhibition” value: 16.6% for the first, 13.4% for the second.

Compared with `O=C(C1CC(=O)N(c2ccc(Br)cc2)C1)N1CCCC1` (stereo not given), `CC1CC(C)CN(c2ccc(S(=O)(=O)N3CCOCC3)cc2)C1` (stereo not given) is lower in “activity change, negative = inhibition” value: 7.71% for the first, 4.74% for the second.

First: CCN1C(=O)C(=O)N(CC(=O)Nc2cc(C)ccc2C)C1=O
Second: CCOc1ccc(OCC)c(NC(=O)CCS(=O)(=O)c2ccc(C)cc2)c1
The “activity change, negative = inhibition” value of the first is higher: -13.3% for the first, -25.3% for the second.

Compared with `COC(=O)/C=C/C(=O)NCc1ccco1`, `CCC(=O)N1c2ccc(S(=O)(=O)NCc3ccco3)cc2CC1C` (stereo not given) is higher in “activity change, negative = inhibition” value: -12.4% for the first, 44.5% for the second.

Going from `O=C(Nc1ncc([N+](=O)[O-])s1)C1COc2ccccc2O1` (stereo not given) to `CC(C)(C)C(=O)CN1C2=NCCN2c2ccccc21`, the “activity change, negative = inhibition” value falls from 53.4% to 0.643%.

Going from `CN(C(=O)CN1C(=O)/C(=C/c2ccc(Cl)cc2)SC1=S)C1CCS(=O)(=O)C1` (stereo not given) to `COc1ccccc1C(=O)N(Cc1ccc(C)o1)C1CCS(=O)(=O)C1` (stereo not given), the “activity change, negative = inhibition” value rises from -0.4% to 27.3%.

First: CCc1c(C)nc(N)n2c(SCC(=O)NC3CCCCC3)nnc12
Second: COc1ccc(NC(=O)C2CCC(CNS(=O)(=O)c3csc(C(N)=O)c3)CC2)cc1OC (stereo not given)
The “activity change, negative = inhibition” value of the first is lower: -18.9% for the first, -9.3% for the second.

Going from `COc1ccc(/C=N/NC(=O)c2ccc3c(c2)OCCO3)c(OC)c1` to `Cc1ccc(OCC(=O)Nc2ccc3oc(=O)ccc3c2)cc1C`, the “activity change, negative = inhibition” value falls from 27.3% to 16.6%.

Compared with `Cn1nccc1C(=O)N1CCCC(C(=O)c2ccc(Oc3ccccc3)cc2)C1` (stereo not given), `CC1C(=O)Nc2ccccc2N1C(=O)c1ccc(F)cc1F` (stereo not given) is higher in “activity change, negative = inhibition” value: -24.4% for the first, -6.46% for the second.

Compared with `CN(C)CCCN=Cc1c(O)n(Cc2ccco2)c(=O)[nH]c1=O`, `Cn1c(O)c(C=Nc2ccc3c(c2)CCC3)c(=O)n(C)c1=O` is lower in “activity change, negative = inhibition” value: 27.8% for the first, 16.4% for the second.

Going from `O=C(CN1CCN(C2CCS(=O)(=O)C2)CC1)N1N=C(c2ccc(Cl)cc2)CC1c1ccco1` (stereo not given) to `Cc1cc(C)cc(N(CCC#N)C(=O)CN2C(=O)NC3(CCCC3)C2=O)c1`, the “activity change, negative = inhibition” value falls from 28.6% to 17%.

First: O=C(CCCCO)c1ccc(O)c(Cl)c1
Second: CCN(CC(=O)Nc1cccc(S(N)(=O)=O)c1)Cc1nc2ccccc2c(=O)[nH]1
The “activity change, negative = inhibition” value of the first is lower: -10.3% for the first, 97.7% for the second.

In the case of `COC(=O)C1=C(c2cccc(OCc3ccccc3)c2)C[C@@H]2CC[C@H]1N2C(=O)NNCc1ccccc1`, the Potency is reported as 8.28 µM (active).
With `COC(=O)C1=C(c2cccc(OCc3ccccc3)c2)C[C@@H]2CC[C@H]1N2C(=O)NCc1ccc(Br)cc1` the Potency was 11.7 µM (active).
For `O=C(c1cc2ccccc2o1)N1CCN(S(=O)(=O)c2ccc(Cl)s2)CC1`, the Potency was 11.7 µM (active).
With `CCOC(=O)N1CCN(C(=O)c2ccc3c(c2)N(Cc2ccc(C)cc2)CCS3)CC1` the Potency was 13.1 µM (active).
In the case of `CCC(C)(C)NC(=O)C(c1ccc(O)cc1)N(C(=O)Cn1nnc2ccccc21)c1ccc(NC(C)=O)cc1` (stereo not given), the Potency is reported as 2.08 µM (active).
For `C=CCNC(=S)N/N=C/c1ccc(C)s1`, the Potency was 4.65 µM (active).
With `COc1ccccc1NC(=O)CSc1nc2sc3c(c2c(=O)n1-c1ccccc1)CCN(C)C3` the Potency was 1.65 µM (active).
In the case of `CCSc1nc2sc3c(c2c(=O)n1-c1ccc(C)cc1)CCN(C)C3`, the Potency is reported as 2.62 µM (active).
In the case of `CCOc1ccc(-n2c(SCC(=O)OC)nc3sc4c(c3c2=O)CCN(C)C4)cc1`, the Potency is reported as 0.928 µM (active).
In the case of `CCCSc1nc2sc3c(c2c(=O)n1-c1ccc(OC)cc1)CCN(C)C3`, the Potency is reported as 7.38 µM (active).
In the case of `Nc1ccc(C(=O)N2CCN(S(=O)(=O)c3ccc(Cl)cc3)CC2)cc1[N+](=O)[O-]`, the Potency is reported as 13.1 µM (active).
In the case of `O=C(/C=C/c1ccc(Cl)cc1Cl)NCc1ccco1`, the Potency is reported as 11.7 µM (active).
With `COc1ccc2cc1Oc1ccc(cc1)C[C@H]1c3cc(c(OC)cc3CCN1C)Oc1c(O)c(OC)cc3c1[C@H](C2)N(C)CC3` the Potency was 2.94 µM (active).
In the case of `CC(C)n1c(=O)c(C=Nc2ccc(Br)cc2)c(O)n(Cc2ccco2)c1=O`, the Potency is reported as 13.1 µM (active).
In the case of `CCN1C(=S)N[C@@H](CCc2ccccc2)[C@H](C(=O)OC)[C@H]1C`, the Potency is reported as “inactive”.
With `CC(C)C[C@H](NC(=O)[C@@H]1O[C@H]1C(=O)O)C(=O)NCCCCN=C(N)N` the Potency was 11.7 µM (active).
For `Cc1cc2c(cc1C)N(Cc1ccccc1)C1=NCCCN12`, the Potency was 11.7 µM (active).
For `COc1ccc(C(CCN(Cc2ccc(OC)c(OC)c2)C(=O)CCl)c2ccccc2)cc1` (stereo not given), the Potency was 2.94 µM (active).
For `CC[C@]1(O)CC2CN(CCc3c([nH]c4ccccc34)[C@@](C(=O)OC)(c3cc4c(cc3OC)N(C=O)[C@H]3[C@@](O)(C(=O)OC)[C@H](OC(C)=O)[C@]5(CC)C=CCN6CC[C@]43[C@@H]65)C2)C1` (stereo not given in full), the Potency was 0.147 µM (active).
For `CC[C@]1(O)C[C@@H]2CN(CCc3c([nH]c4ccccc34)[C@@](C(=O)OC)(c3cc4c(cc3OC)N(C)[C@H]3[C@@](O)(C(=O)OC)[C@H](OC(C)=O)[C@]5(CC)C=CCN6CC[C@]43[C@@H]65)C2)C1`, the Potency was 0.208 µM (active).
With `CCCCN(CC(=O)Nc1cccc(S(=O)(=O)N2CCCC2)c1)Cc1nc2ccccc2c(=O)[nH]1` the Potency was 3.7 µM (active).
For `CCN1C(=NCCc2cccnc2)N[C@@H](c2ccccc2)[C@H](C(=O)OC)[C@H]1C`, the Potency was “inactive”.
With `Cc1ccc(CNC(=O)CCS(=O)(=O)c2ccc3c(c2)CC(C)N3C(=O)C2CC2)o1` (stereo not given) the Potency was 10.4 µM (active).
